Screening data deposited in PubChem BioAssay by National Center for Advancing Translational Sciences (NCATS).
ELG1 repair inh – ELG1-dependent DNA repair inhibition; HEK293T ELG1-luciferase reporter, luminescence, 16 h; DNA damage induced by 5-fluorouridine; Potency, µM (top dose mostly 46.1 µM), inactives show at the highest dose activity change, negative = inhibition, actives largely listed as inhibitors; 2.3% of 330,000 active; further: potency means the concentration at half of the fitted maximal effect; nearly all actives have a fitted effect of over 55% in size
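Step one: seed 2,000 cells per well. Step two: pin-transfer compound or DMSO alongside 5-fluorouridine. Step three: incubate 16 hr, 37 °C, 5% CO2. Step four: add ONE-Glo, wait 30 min, read luminescence.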
Giardia killer – Giardia lamblia killing | Giardia lamblia trophozoite viability | activity change, % at 7.66 µM, hits read low | 0.15% of 340,000 active | AID 540267; in the data active means activity change below about -80%; inconclusive means between about -30% and that limit;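 further: parasites exposed to compound for two days anaerobically before the ATP read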
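Anaerobic 48 hrs incubation at 37 deg C of 100 trophozoites/well with test compounds; ATPLite 1-Step luminescence, 15-30 min RT, reports cellular ATP as viability.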
TDP1 cell noCPT – qHTS for Inhibitors of human tyrosyl-DNA phosphodiesterase 1 (TDP1): qHTS in cells in absence of CPT. Potency, µM (doses to about 46.2 µM), for inactives: top-dose activity change, negative = growth inhibition, most hits filed as inhibitors. DT40 Tdp1-/- hTDP1 cells, no CPT, ATP luminescence, 48 h. AID 686978, 2013. 15% of 420,000 active; further: potency means the concentration at half of the fitted maximal effect; nearly all actives have a fitted effect of over 55% in size
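Camptothecin absent (DMSO only). Human TDP1-complemented DT40 knockout cells, 400 cells/well, 37 °C for minimum 48 hr; ATP measured via CellTiter-Glo, 30 min dark incubation, luminescence.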
IL-1B inflam inh – inflammasome signaling inhibition, IL-1 beta readout | THP-1 LPS/ATP IL-1B secretion, AlphaLISA, 16 h; stronger effect = lower value | activity change, % at 57.5 µM | 4.7% of 360,000 active; in the data active means activity change below about -50%; inconclusive means mostly about -30% to -49%
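THP-1 cells pretreated 1 hr with compounds (up to 57.5 uM final), then stimulated with LPS (250 ng/mL final) plus ATP (1.25 mM final); secreted IL-1B measured by AlphaLISA after 16 hr, decreased signal indicating inhibition.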
TDP1 inh – TDP1 (human) enzyme inhibition. Q9NUW8. recombinant TDP1, AlphaScreen DNA substrate cleavage. Potency, µM (titrated, usually from 130 µM), for inactives: at the highest dose activity change, negative = inhibition, most hits filed as inhibitors. 0.28% of 350,000 active; further: potency means the concentration at half of the fitted maximal effect; nearly all actives have a fitted effect of over 40% in size
Target sequence (Q9NUW8 whole entry, looked up): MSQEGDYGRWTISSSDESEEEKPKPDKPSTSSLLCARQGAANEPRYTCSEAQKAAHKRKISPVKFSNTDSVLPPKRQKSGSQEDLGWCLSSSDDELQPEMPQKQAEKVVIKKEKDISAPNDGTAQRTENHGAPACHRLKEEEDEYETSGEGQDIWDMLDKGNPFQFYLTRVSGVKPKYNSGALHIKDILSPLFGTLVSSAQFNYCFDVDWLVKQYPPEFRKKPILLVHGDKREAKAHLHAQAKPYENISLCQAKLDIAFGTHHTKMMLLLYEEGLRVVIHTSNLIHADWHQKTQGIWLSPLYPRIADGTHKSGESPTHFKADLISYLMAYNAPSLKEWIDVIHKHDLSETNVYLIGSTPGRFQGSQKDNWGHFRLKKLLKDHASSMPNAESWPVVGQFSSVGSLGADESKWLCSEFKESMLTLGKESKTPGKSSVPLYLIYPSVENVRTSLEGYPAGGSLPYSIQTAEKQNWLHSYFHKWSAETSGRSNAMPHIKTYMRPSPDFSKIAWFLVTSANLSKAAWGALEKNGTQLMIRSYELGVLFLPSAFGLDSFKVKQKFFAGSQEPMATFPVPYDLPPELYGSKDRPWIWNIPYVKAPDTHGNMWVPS
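Compounds were preincubated with Tdp1 (1 nM final) for 15 min at room temperature before substrate (15 nM final) started a 5 min reaction; beads (10 ug/ml final) were then added for 10 min before AlphaScreen detection.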
DT40 TDP1 CPT – growth inhibition of DT40 Tdp1-/-;hTDP1 cells with camptothecin (screen for TDP1 inhibitors); chicken DT40 Tdp1-/-;hTDP1 cells + 20 nM CPT, ATP luminescence, 48 h; Potency, µM (top dose mostly 46.2 µM), inactives show top-dose activity change, negative = growth inhibition, usual class: inhibitors; AID 686979; 12% of 420,000 active; further: potency means the concentration at half of the fitted maximal effect; nearly all actives have a fitted effect of over 55% in size
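Chicken DT40 Tdp1-/- cells stably complemented with human TDP1 were seeded at 400 cells/well in medium containing 20 nM camptothecin, exposed to pin-transferred compounds, and grown at 37 °C for at least 48 hr. Viability was read as ATP luminescence.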
Active calls of the source: *; [ ] = another dose, or the depositor's remark. Sampled rows, rich in hits. Any-hit rate of the full collection: about 19%. Unless noted, the call rests on the fitted dose curve; in most records, active means well fitted curve in the direction sought with a large enough effect; inconclusive means small, poorly fitted or top-dose-only effect, or another doubt; inactive means no such curve, though single readings can be large; an effect the other way counts as inactive or inconclusive. On the % scale 0 is the no-effect control and ±100 the full control effect.

Results for O=C(NCCCSc1ccccc1)c1cnc(Cl)c(Cl)c1 ?
ELG1 repair inh: -3%; Giardia killer: 9; TDP1 cell noCPT: -25%; IL-1B inflam inh: -94*; DT40 TDP1 CPT: -27%

How did O=c1c(-c2cc3ccccc3[nH]2)nc2ccccc2n1C(CCc1ccccc1)c1nc2ccccc2[nH]1 (centres undefined) do in these assays?
TDP1 cell noCPT: 18µM*; IL-1B inflam inh: -22; DT40 TDP1 CPT: inconclusive

How did COc1ccc(CNC(=O)c2oc3c(c2C)-c2nn(Cc4ccccc4Cl)cc2CC3)cc1 do in these assays?
TDP1 cell noCPT: 23µM*; TDP1 inh: -5%; DT40 TDP1 CPT: inconclusive

How did COc1ccc(OC)c(C(=O)N/N=C/c2ccccn2)c1 do in these assays?
ELG1 repair inh: 3%; Giardia killer: -5; TDP1 cell noCPT: 6%; IL-1B inflam inh: 11; TDP1 inh: 4%; DT40 TDP1 CPT: 6%

How did CC(=O)Nc1ccccc1OCc1nnc(-c2ccc(Cl)cc2)o1 do in these assays?
ELG1 repair inh: inconclusive; Giardia killer: -19; TDP1 cell noCPT: inconclusive; IL-1B inflam inh: -5; TDP1 inh: 3%; DT40 TDP1 CPT: 20%

Results for O=C(O)c1ccc(-n2cccc2/C=C2/NC(=O)N(c3cccc(Cl)c3)C2=O)cc1 ?
ELG1 repair inh: -19%; Giardia killer: -10; TDP1 cell noCPT: -25%; IL-1B inflam inh: -23; TDP1 inh: 1.6µM*; DT40 TDP1 CPT: -20%

What do the screens show for `O=C(c1cccc(S(=O)(=O)N2CCCC2)c1)N1CCN(c2ccccc2)CC1`?
ELG1 repair inh: inconclusive; Giardia killer: 8; TDP1 cell noCPT: inconclusive; IL-1B inflam inh: 13; TDP1 inh: -1%; DT40 TDP1 CPT: inconclusive

How did N#Cc1ccccc1OCC(O)CNCCNC(=O)Nc1ccccc1 (centres undefined) do in these assays?
TDP1 cell noCPT: -6%; TDP1 inh: 4%; DT40 TDP1 CPT: -4%

Results for CCN(CC)CCN1CCn2c3c(c4cc(C)ccc42)CCCC31 (centres undefined) ?
ELG1 repair inh: 11%; Giardia killer: -17; TDP1 cell noCPT: 23µM*; IL-1B inflam inh: inconclusive; TDP1 inh: 8%; DT40 TDP1 CPT: inconclusive

What do the screens show for `C(=C\c1ccccc1)/C=N/Nc1nc(N2CCOCC2)nc(N2CCOCC2)n1`?
ELG1 repair inh: -24%; Giardia killer: -9; TDP1 cell noCPT: inconclusive; IL-1B inflam inh: -7; TDP1 inh: 1%; DT40 TDP1 CPT: -11%

How did COc1ccc(-c2noc(CSc3nc4ccccc4c(=O)n3-c3ccccc3)n2)cc1OC do in these assays?
ELG1 repair inh: -11%; Giardia killer: 10; TDP1 cell noCPT: inconclusive; IL-1B inflam inh: -20; TDP1 inh: 4%; DT40 TDP1 CPT: inconclusive

What do the screens show for `COc1ccc(C(=O)N2CCN(c3ccc([N+](=O)[O-])c(-n4nc(C)cc4C)c3)CC2)cc1`?
ELG1 repair inh: -5%; Giardia killer: 2; TDP1 cell noCPT: -17%; IL-1B inflam inh: -26; TDP1 inh: 3%; DT40 TDP1 CPT: -17%

Results for Cc1cc(C)cc(NS(=O)(=O)c2ccc3c(c2)CCCN3C(=O)C2CCC2)c1 ?
TDP1 cell noCPT: 21µM*; TDP1 inh: -2%; DT40 TDP1 CPT: 23µM*

How did Fc1ccc(-c2n[nH]c(=S)n2/N=C/c2c[nH]c3ccccc23)cc1 do in these assays?
ELG1 repair inh: inconclusive; Giardia killer: 5; TDP1 cell noCPT: 6.5µM*; IL-1B inflam inh: 5; TDP1 inh: -3%; DT40 TDP1 CPT: 7.3µM*

What do the screens show for `CNC(=O)/C(C#N)=C/c1c(N(Cc2ccccc2)Cc2ccccc2)nc2c(C)cccn2c1=O`?
ELG1 repair inh: 23µM*; Giardia killer: 3; TDP1 cell noCPT: inconclusive; IL-1B inflam inh: inconclusive; TDP1 inh: 5%; DT40 TDP1 CPT: inconclusive

How did CC(=O)Nc1c(C)nn(-c2ccccc2)c1N1CCC(C(=O)NCc2cccc(Cl)c2)CC1 do in these assays?
TDP1 cell noCPT: -20%; TDP1 inh: 5%; DT40 TDP1 CPT: -11%

How did Cc1cn([C@H]2C[C@H](O)[C@@H](CCC(=O)NCc3cccc4ccccc34)O2)c(=O)[nH]c1=O do in these assays?
TDP1 cell noCPT: 8%; IL-1B inflam inh: -6; DT40 TDP1 CPT: 2%

How did COc1cc(NC(=O)CCc2c(C)nn(-c3ccc4nncn4n3)c2C)cc(OC)c1OC do in these assays?
TDP1 cell noCPT: -23%; TDP1 inh: 0%; DT40 TDP1 CPT: -3%

Results for CCN1C(Nc2ccccc2)=NC[C@@H]1CC(C)C ?
ELG1 repair inh: inconclusive; Giardia killer: 5; TDP1 cell noCPT: 10%; IL-1B inflam inh: 11; DT40 TDP1 CPT: 1%

Results for COc1ccc(-n2cc(C(=O)c3cc(Cl)ccc3O)cc(C#N)c2=O)cc1 ?
ELG1 repair inh: inconclusive; Giardia killer: 8; TDP1 cell noCPT: inconclusive; IL-1B inflam inh: 1; TDP1 inh: 5%; DT40 TDP1 CPT: 0%

How did CCOc1ccc(CCNCc2c(C(=O)O)n(Cc3ccc(C)cc3)c3cc(OC)ccc23)cc1 do in these assays?
TDP1 cell noCPT: 18µM*; TDP1 inh: 0%; DT40 TDP1 CPT: inconclusive

How did O=C(/C=C/c1ccc(Cl)cc1)NC(=S)Nc1ccc(N2CCOCC2)c(Cl)c1 do in these assays?
ELG1 repair inh: inconclusive; Giardia killer: -1; TDP1 cell noCPT: 12µM*; IL-1B inflam inh: 9; TDP1 inh: -3%; DT40 TDP1 CPT: 12µM*

How did Cc1ccc(CNC(=O)CCCn2c(=O)c3ccccc3n(CC(=O)Nc3ccc(C)cc3)c2=O)cc1 do in these assays?
TDP1 cell noCPT: -7%; TDP1 inh: -2%; DT40 TDP1 CPT: -19%

How did CCOC(=O)c1cc(-c2ccc(F)cc2)n(CCC(=O)NC2CCCCC2)c1C do in these assays?
TDP1 cell noCPT: 15µM*; TDP1 inh: 6%; DT40 TDP1 CPT: 15µM*

What do the screens show for `CCN(CC)CCN(C(=O)CCS(=O)(=O)c1ccccc1)c1nc2cc3c(cc2s1)OCO3`?
ELG1 repair inh: -2%; Giardia killer: 2; TDP1 cell noCPT: 12µM*; IL-1B inflam inh: inconclusive; TDP1 inh: 5%; DT40 TDP1 CPT: 8.2µM*

Results for O=[N+]([O-])c1ccc(C[n+]2ccc(Cc3ccccc3)cc2)cc1 ?
ELG1 repair inh: inconclusive; Giardia killer: 0; TDP1 cell noCPT: 10µM*; IL-1B inflam inh: -4; TDP1 inh: 5%; DT40 TDP1 CPT: 18µM*

What do the screens show for `CCCCNC(=O)CN1CCN(Cc2ccc3cc(OC)ccc3c2)CC1`?
ELG1 repair inh: -12%; Giardia killer: -12; TDP1 cell noCPT: 18µM*; IL-1B inflam inh: 0; DT40 TDP1 CPT: inconclusive

How did O=S(=O)(Nc1ccc(-c2ccc(NS(=O)(=O)c3ccccc3)cc2)cc1)c1ccccc1 do in these assays?
Giardia killer: -1; TDP1 cell noCPT: 23µM*; IL-1B inflam inh: -4; DT40 TDP1 CPT: inconclusive

Results for COCc1cccc(-c2csc(C(C)(NC(C)=O)c3ccccc3)n2)c1 (centres undefined) ?
TDP1 cell noCPT: 18µM*; IL-1B inflam inh: -9; DT40 TDP1 CPT: 23µM*
